# Screening data deposited in PubChem by National Center for Advancing Translational Sciences (NCATS).
# Eya2 phos inh = inhibitors of human Eya2 phosphatase activity; AID 488837; recombinant Eya2, OMFP fluorescence dephosphorylation (OMFP is methylfluorescein phosphate); hit rate 0.006% among 330,000; O00167; Potency, µM (highest dose often 76.9 µM), for the others: at the top dose activity, negative = inhibition, actives largely listed as inhibitors; also: potency is read from the fitted curve at half-maximal effect; % is scaled to controls: 0 for no effect and ±100 for the full control effect
# Target sequence (O00167 whole entry, looked up): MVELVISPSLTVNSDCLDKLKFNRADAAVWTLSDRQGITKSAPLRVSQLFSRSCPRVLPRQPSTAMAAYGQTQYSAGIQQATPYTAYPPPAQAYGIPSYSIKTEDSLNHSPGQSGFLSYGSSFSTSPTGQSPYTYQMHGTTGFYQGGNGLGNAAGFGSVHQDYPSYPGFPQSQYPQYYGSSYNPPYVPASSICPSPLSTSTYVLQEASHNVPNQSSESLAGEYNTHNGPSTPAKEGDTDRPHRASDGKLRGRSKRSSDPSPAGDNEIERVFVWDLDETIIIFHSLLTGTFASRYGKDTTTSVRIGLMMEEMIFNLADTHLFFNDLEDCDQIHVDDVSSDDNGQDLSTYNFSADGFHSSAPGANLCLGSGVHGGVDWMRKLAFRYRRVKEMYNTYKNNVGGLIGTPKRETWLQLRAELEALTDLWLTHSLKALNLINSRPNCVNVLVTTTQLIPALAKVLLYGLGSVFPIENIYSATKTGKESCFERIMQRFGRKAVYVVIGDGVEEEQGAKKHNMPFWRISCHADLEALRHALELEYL
#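 Eya2 (0.2 uM) preincubated 10 min at ambient with compound, then OMFP substrate added at 50 uM; 10 min reaction in 50 mM HEPES pH 7.5, 50 mM NaCl, 5 uM MgCl2, 0.05% BSA, 1 mM DTT. Fluorescence read at Ex 485/Em 525 nm.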
# D1 antagonist = antagonists of human D1 dopamine receptor; hit rate 3.2% among 360,000; HEK293 TREx D1 cells, calcium flux, dopamine EC80; active compounds read low; activity change, negative = inhibition, % at 10 µM; P21728; in the data active = activity change below about -30%; also: % is scaled to controls: 0 for no effect and ±100 for the full control effect
#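 Kinetic fluorescence of a calcium dye serves as the read-out. D1-expressing Hek293 Trex cells, induced overnight at 30 C, are exposed to compound for 180 s before an EC80 dopamine addition, then read 180 s further.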
# D1 PAM = human D1 dopamine receptor positive modulation; HEK293 TREx D1 cells, calcium flux, dopamine EC20 potentiation; potentiation, % at 10 µM; hit rate 0.036% among 360,000; in the data active = potentiation above about 30%; also: 0% is about no effect
# D1 agonist = activates the human D1 dopamine receptor. P21728. HEK293 T-REx D1 cells, calcium flux, agonist mode. activation, % at 2 µM. hit rate 1% among 360,000. AID 504660; in the data active = activation above about 30%; also: 0% is about no effect
#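 Agonism was scored from calcium flux recorded over 180 s (1 read/s) after pintool compound addition, following a 10-cycle baseline. Cells were inducible force-coupled HEK293 TREx D1, plated overnight at 30 C and loaded with no-wash calcium dye.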
# GALK inh = galactokinase (human) inhibition; Potency, µM (top dose mostly 57.5 µM), for the others: top-dose activity change, negative = inhibition, most hits filed as inhibitors; AID 1868; hit rate 0.007% among 270,000; Purified GALK, Kinase-Glo residual ATP luminescence; also: potency is read from the fitted curve at half-maximal effect; % is scaled to controls: 0 for no effect and ±100 for the full control effect
#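 Luminescence from leftover ATP (Ultra-Glo luciferase/luciferin) served as read-out after a 1 h room-temperature reaction of 5 nM GALK with 35 uM ATP and 100 uM galactose.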
# USP2a block = blocks human ubiquitin-specific protease USP2a; USP2 core, Ub-CHOP2 coupled fluorogenic reporter, 485/531; Potency, µM (doses to about 38.3 µM), for the others: top-dose activity change, negative = inhibition, usual class: inhibitors; hit rate 0.01% among 330,000; AID 463254;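 also: potency is read from the fitted curve at half-maximal effect; plate controls were DMSO wells for no effect and full inhibition by NEM control for full effect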
#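 USP2 core (10nM final) preincubated 30min RT with compound in 20mM Tris-HCl pH 8.0, 2mM CaCl2, 2mM beta-mercaptoethanol, 0.05% CHAPS; 25nM Ub-CHOP2 plus 25nM reporter substrate added, fluorescence (Ex485/Em531) read after 60min.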
# Numbers without * were called inactive; · = no result given; ! = not confirmed by another sample. Hits are enriched below; roughly 3.9% of the tested compounds scored in any of these assays. Unless noted, calls follow the shape of the dose curve; as a rule, active = well fitted inhibition curve with a large enough effect; inconclusive = small, poorly fitted or top-dose-only effect, or effect the other way; inactive = flat fitted curve, though single readings scatter.
SMILES,Eya2 phos inh,D1 antagonist,D1 PAM,D1 agonist,GALK inh,USP2a block
Cc1ccc(C2=NS(=O)(=O)N(C)C(C(=O)NCc3ccccc3)=C2)cc1,-10%,-47*,-9,5,·,-1%
O=C(CN1CCN(Cc2ccccc2F)C1=O)NC1CCCC1,13%,-30*,-2,11,0%,3%
O=C(Nc1ccccc1)Nc1ccccc1Br,11%,-6,3,0,-2%,-1%
Cc1cccc(NC2=NCC(=O)N2CCc2ccccc2)c1,-23%,-36*,-7,3,-1%,-7%
Cc1cc(N2CCN(c3nc4ccccc4s3)CC2)n2ncnc2n1,-4%,-32*,-2,9,-1%,1%
CN1CCN(S(=O)(=O)c2cccc(S(=O)(=O)c3ccc(Cl)c(Cl)c3)c2)CC1,-2%,-53*,-5,7,1%,3%
Cc1cc(C(=O)N2CCC(Cc3ccccc3)CC2)ccc1[N+](=O)[O-],-11%,-32*,-2,1,·,0%
COc1ccc(C)cc1NS(=O)(=O)c1ccc2oc(=O)c3ncn(C)c3c2c1,·,-7,-2,1,·,·
CC(C)CN1C(=O)c2ccc(C(=O)Nc3ccc(O)cc3C(=O)O)cc2C1=O,10%,-76*,-9,3,-6%,10%
Cc1ccc(OCCCCn2c(CCNC(=O)C(C)(C)C)nc3ccccc32)cc1,·,2,6,1,·,·
CN(C)CCC1Sc2ccccc2Oc2ccccc21 (stereo not drawn),-2%,0,-6,28,0%,-2%
CCCCn1c(=O)c(F)cn(Cc2ccc(OC)c([N+](=O)[O-])c2)c1=O,0%,13,-5,75*,-3%,1%
CCCNS(=O)(=O)c1cc(-c2nnc3c4ccccc4c(C)nn23)ccc1OC,·,-17,-5,5,·,·
Cn1c(C(=O)O)cc2cc(Oc3ccccc3)ccc21,18%,12,0,3,-1%,2%
CCCN1C(=O)c2cccc3c(N4CCCCC4)ccc(c23)C1=O,-7%,8,-3,63*,0%,4%
COc1ccc(CCNc2ncnc3c2cnn3-c2ccc(F)cc2)cc1,·,-38*,-4,-2,·,·
CC(=O)N1CCc2c(sc3c2c(=O)n(-c2cccc(Cl)c2)c(=O)n3Cc2ccc(F)cc2Cl)C1,·,15,-3,3,·,·
Cc1ccc(CCNC(=O)c2cnc3c(-c4ccc(F)cc4)c(C)nn3c2C)cc1,·,-8,-6,0,·,·
Cc1cc(C)cc(-n2c(SCC(=O)N3CCCCCC3)nc3c([nH]c4ccccc43)c2=O)c1,·,-18,-7,0,·,·
CC1CCN(CC(O)COc2ccc(F)cc2)CC1 (stereo not drawn),-25%,-49*,·,2,1%,1%
COc1ccc(N2C(=O)CC(Sc3nc(C)cc(C)c3C#N)C2=O)cc1 (stereo not drawn),5%,-5,0,4,-6%,2%
COc1ccccc1NCc1ccc([N+](=O)[O-])s1,2%,3,4,0,1%,-1%
COc1ccc(CCCc2nnc(SCC(=O)Nc3ccc(C)cc3C)o2)cc1,·,-29,-5,13,·,·
CCOC(=O)c1ccc(NC(=O)Nc2cc3c(cc2N2CCCC2)n(C)c(=O)n3C)cc1,·,-32*,-5,2,·,·
CCCN(CCC)c1cc(C)nc2nc(-c3ccc(C(C)(C)C)cc3)nn12,·,2,4,1,·,·
Cc1ccc(-n2cc(C(C)(C)C)[nH]c2=S)cc1,-2%,-46*,-7,3,-1%,0%
CCOC(=O)c1c(NC(=O)/C=C/c2ccc(OCC)cc2)sc2c1CCCC2,·,-10,4,2,·,·
CCn1c(=O)c2sccc2n2c(CCC(=O)NCc3ccc(Cl)cc3)nnc12,·,-6,-1,0,·,·
